Source: PubChem BioAssay (Tox21)
Results filed as inconclusive are left out. Active and inactive are the calls of the source. Unless noted, calls follow the shape of the dose curve; as a rule, active = well fitted curve in the direction sought with a large enough effect in the repeat runs; inconclusive = weak or mixed curves; inactive = no such curve, though single readings can be large; an effect the other way counts as inactive or inconclusive.

Columns and labels:
[1] = biological target: Progesterone receptor (Homo sapiens) (UniProt P06401); assay: qHTS assay to identify small molecule agonists of the progesterone receptor (PR) signaling pathway (AID 1346784; calls by dose curve; also: nearly all actives have a fitted effect of over 30% in size)
Outline: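 HEK 293T PR-UAS-bla reporter cells, 2% charcoal-stripped FBS; 6 hr settle at 37C/5% CO2, compound (DMSO) 16 hr, LiveBLAzer B/G FRET substrate 2 hr RT, fluorescence intensity read.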

[2] = biological target: Progesterone receptor (Homo sapiens) (UniProt P06401); assay: qHTS assay to identify small molecule antagonists of the progesterone receptor (PR) signaling pathway (AID 1346795; active = well fitted inhibition curve with a large enough effect in the signal ratio in the repeat runs, not every such curve was filed as active; the % refers to the signal ratio)
Outline: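 Beta-lactamase reporter, HEK293T PR-UAS-bla line; 2% charcoal-stripped FBS; 6 hr pre-incubation, 37C/5% CO2. Compound + R5020 1 nM final, 16 hr. LiveBLAzer B/G FRET substrate, 2 hr RT; fluorescence intensity read.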

[3] = qHTS assay to identify small molecule antagonists of the progesterone receptor (PR) signaling pathway - cell viability counter screen (AID 1346798); also: series mostly up to about 92 µM; nearly all actives have a fitted effect of over 50% in size
Outline: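 Luminescence readout (CellTiter-Glo, 30 min, RT) of viability in PR-UAS-bla HEK293T cells exposed to compound and R5020 agonist for 16 hr at 37C, 5% CO2; run in the same wells as the beta-lactamase reporter read.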

[4] = qHTS assay to identify small molecule agonists of the progesterone receptor (PR) signaling pathway - cell viability counter screen (AID 1346799; calls by dose curve; also: nearly all actives have a fitted effect of over 45% in size)
Outline: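 HEK293T PR-UAS-bla, 3,000 cells/well, 2% charcoal-stripped FBS; 6 h settle, compound 16 h at 37C/5% CO2; LiveBLAzer 2 h RT, then CellTiter-Glo 30 min RT, luminescence read.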

[5] = qHTS assay to identify small molecule antagonists of the TGF-beta/Smad signaling pathway - cell viability counter screen (AID 1346824); also: nearly all actives have a fitted effect of over 50% in size
Outline: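 SBE-bla HEK 293T cells were plated overnight at 37 C, then given compounds in DMSO plus TGF-beta1 (added as 0.25 ng/mL solution) for 5 hr. After the bla read, CellTiter-Glo was added to the same wells and luminescence read after 30 min at room temperature.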

[6] = qHTS assay to identify small molecule agonists of the TGF-beta/Smad signaling pathway - cell viability counter screen (AID 1346829); also: top concentration of the series differs between compounds; nearly all actives have a fitted effect of over 45% in size
Outline: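 After overnight seating at 37 C and 5% CO2, reporter cells got compounds for 5 hr and FRET substrate for 2 hr; cell viability then came from CellTiter-Glo luminescence.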

[7] = qHTS assay to identify small molecule agonists of the TGF-beta/Smad signaling pathway (AID 1346859; active = well fitted activation curve with a large enough effect in the signal ratio in the repeat runs, not every such curve was filed as active; the % refers to the signal ratio; also: series mostly up to about 77 µM)
Outline: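 Read-out: fluorescence at 460 and 530 nm (405 nm excitation) after a 2 hr room-temperature incubation with beta-lactamase FRET substrate. SBE-bla HEK 293T cells had been treated with test compounds for 5 hr at 37 C.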

[8] = Human pregnane X receptor (PXR) small molecule agonists, qHTS cell viability counter screen (AID 1346977); also: nearly all actives have a fitted effect of over 50% in size; also: potency is read from the fitted curve at half-maximal effect
Outline: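 Fluorescence read-out (CellTiter-Fluor) of viability in PXR-Luc HepG2 cells, multiplexed with the luciferase agonist read. Compounds in DMSO added after 5hr plating; 24hr total exposure at 37C, 5% CO2.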

[9] = Caspase-3/7 induction in HepG2 cells by small molecules, qHTS assay (AID 1346978); also: nearly all actives have a fitted effect of over 15% in size
Outline: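 Wild-type HepG2 cells (2,000/well) were settled 5 h at 37 C, 5% CO2, then exposed to compounds in DMSO for 17 h. Caspase-3/7 activity was read by luminescence 30 min after adding Caspase-Glo 3/7 reagent at room temperature.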

[10] = Caspase-3/7 induction in CHO-K1 cells by small molecules, qHTS cell viability counter screen (AID 1346979); also: nearly all actives have a fitted effect of over 35% in size; also: potency is read from the fitted curve at half-maximal effect
Outline: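 CHO-K1 wt, 1,500 cells/well; 5hr pre-incubation 37C/5% CO2; compound pin transfer (DMSO); 16hr exposure; CellTiter-Fluor added, 1hr, fluorescence read.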

[11] = Caspase-3/7 induction in CHO-K1 cells by small molecules, qHTS assay (AID 1346980); also: nearly all actives have a fitted effect of over 15% in size
Outline: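 Wild-type cells were seeded at 1,500 per well and settled 5 hr at 37 C, 5% CO2, then exposed to DMSO-dissolved compounds for 17 hr. Caspase-Glo 3/7 reagent was added, and luminescence was read after 30min at room temperature.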

[12] = Caspase-3/7 induction in HepG2 cells by small molecules, qHTS cell viability counter screen (AID 1346981); also: nearly all actives have a fitted effect of over 30% in size; also: potency is read from the fitted curve at half-maximal effect; as to activity change, negative = cytotoxicity: series mostly up to about 92 µM
Outline: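 After a 5-hr attachment period at 37 C and 5% CO2, wild-type HepG2 cells received compounds in DMSO. Sixteen hours later CellTiter-Fluor was dispensed and the fluorescent signal quantified after a further hour.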

[13] = biological target: Nuclear receptor subfamily 1 group I member 2 (Homo sapiens) (UniProt O75469); assay: Human pregnane X receptor (PXR) small molecule agonists, qHTS assay (AID 1346982); also: nearly all actives have a fitted effect of over 35% in size; also: potency is read from the fitted curve at half-maximal effect
Outline: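 Tox21 qHTS; PXR-Luc HepG2; compounds pinned from DMSO; 24 hr, 37 C; ONE-Glo luciferase detection, 30 min room temperature.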

[14] = biological target: Nuclear receptor subfamily 1 group I member 2 (Rattus norvegicus) (UniProt Q9R1A7); assay: Rat pregnane X receptor (rPXR) activation by small molecules, qHTS assay (AID 1346983); conditions: rPXR luciferase reporter cells, One-Glo luminescence, 24 h; stronger effect = higher value; also: nearly all actives have a fitted effect of over 20% in size
Outline: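 Cell-based rPXR luciferase reporter assay, 2,000 cells per well, rested 5hr at 37 C before compound addition in DMSO, then 24 hr at 37 C. One-Glo reagent was added and luminescence read after 30 min at room temperature.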

[15] = biological target: Nuclear receptor subfamily 1 group I member 2 (Homo sapiens) (UniProt O75469); assay: CYP3A4 induction through human pregnane X receptor (PXR) by small molecules, qHTS assay (AID 1346984); also: nearly all actives have a fitted effect of over 40% in size
Outline: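 Cells (DPX-2; HepG2 with PXR element plus CYP3A4-promoter luciferase) settled 5hr, then were treated 24hr at 37C. A 3hr, 3uM-final Luciferin-IPA step preceded luminescence measurement with One-Glo.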

[16] = biological target: Nuclear receptor subfamily 1 group I member 2 (Homo sapiens) (UniProt O75469); assay: Human pregnane X receptor (PXR) activation by small molecules, qHTS assay (AID 1346985); also: nearly all actives have a fitted effect of over 40% in size
Outline: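 DPX-2 cells (HepG2 co-transfected with a PXR response element and a CYP3A4-promoter luciferase construct) were seeded at 2,000 per well, rested 5 hr at 37C, then exposed to DMSO-dissolved compounds for 24 hr. Activation was read as luciferase luminescence.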

[17] = biological target: Cytochrome P450 2D6 (Homo sapiens) (UniProt P10635); assay: Cytochrome P450 Family 2 Subfamily D Member 6 (CYP2D6) small molecule antagonists: luciferase reporter qHTS assay (AID 1671196); also: series mostly up to about 120 µM; nearly all actives have a fitted effect of over 50% in size
Outline: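 Room-temperature luminescent CYP2D6 activity assay: compound preincubated 10 min with enzyme–substrate mix, NADPH-initiated reaction 1 h, detection reagent 20 min before reading.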

[18] = biological target: Thyrotropin-releasing hormone receptor (Homo sapiens) (UniProt P34981); assay: qHTS assay to identify small molecule antagonists of the thyrotropin-releasing hormone receptor (TRHR) signaling pathway (AID 1346877; active = well fitted inhibition curve with a large enough effect in the repeat runs, not every such curve was filed as active; also: series mostly up to about 51 µM)
Outline: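 Calcium signal in dye-loaded TRHR/HEK293 cells; compounds added 5 min before TRH (1 nM final); fluorescence monitored 3 min at 1 s steps.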

[19] = biological target: Thyrotropin-releasing hormone receptor (Homo sapiens) (UniProt P34981); assay: qHTS assay to identify small molecule agonists of the thyrotropin-releasing hormone receptor (TRHR) signaling pathway (AID 1346891; calls by dose curve;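 also: HEK293 cells expressing TRHR with calcium dye readout; series mostly up to about 58 µM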)
Outline: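 HEK293/TRHR cells, 1500 per well, 18 h 37 °C; Ca dye 2 h 37 °C; pin-tool compound addition (agonist mode); kinetic fluorescence 3 min, 1 s reads; 15 concentrations, triplicate.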

[20] = biological target: Cytochrome P450 2C19 (Homo sapiens) (UniProt P33261); assay: Cytochrome P450 Family 2 Subfamily C Member 19 (CYP2C19) small molecule antagonists: luciferase reporter qHTS assay (AID 1671197); also: nearly all actives have a fitted effect of over 65% in size; also: potency is read from the fitted curve at half-maximal effect; as to activity change, negative = inhibition: series mostly up to about 120 µM
Outline: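 Inhibition of CYP2C19 was scored from loss of luminescence in a P450-Glo proluciferin substrate assay, NADPH-started and run 1 h at 37C, with ketoconazole as positive control.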
% is scaled to controls: 0 for no effect and ±100 for the full control effect.

Sequence of Nuclear receptor subfamily 1 group I member 2 (Homo sapiens) (O75469 whole entry, looked up): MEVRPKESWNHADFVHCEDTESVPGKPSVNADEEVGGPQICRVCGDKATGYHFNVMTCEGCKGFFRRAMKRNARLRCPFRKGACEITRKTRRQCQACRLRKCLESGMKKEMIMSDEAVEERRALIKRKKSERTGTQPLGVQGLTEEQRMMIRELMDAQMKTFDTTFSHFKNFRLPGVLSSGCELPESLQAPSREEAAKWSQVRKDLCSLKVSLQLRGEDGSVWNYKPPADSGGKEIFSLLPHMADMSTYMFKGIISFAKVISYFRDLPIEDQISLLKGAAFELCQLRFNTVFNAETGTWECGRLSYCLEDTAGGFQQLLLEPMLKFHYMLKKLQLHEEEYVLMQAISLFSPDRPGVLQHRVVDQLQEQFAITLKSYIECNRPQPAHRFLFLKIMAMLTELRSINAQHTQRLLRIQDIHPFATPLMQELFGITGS
Sequence of Cytochrome P450 2C19 (Homo sapiens) (P33261 whole entry, looked up): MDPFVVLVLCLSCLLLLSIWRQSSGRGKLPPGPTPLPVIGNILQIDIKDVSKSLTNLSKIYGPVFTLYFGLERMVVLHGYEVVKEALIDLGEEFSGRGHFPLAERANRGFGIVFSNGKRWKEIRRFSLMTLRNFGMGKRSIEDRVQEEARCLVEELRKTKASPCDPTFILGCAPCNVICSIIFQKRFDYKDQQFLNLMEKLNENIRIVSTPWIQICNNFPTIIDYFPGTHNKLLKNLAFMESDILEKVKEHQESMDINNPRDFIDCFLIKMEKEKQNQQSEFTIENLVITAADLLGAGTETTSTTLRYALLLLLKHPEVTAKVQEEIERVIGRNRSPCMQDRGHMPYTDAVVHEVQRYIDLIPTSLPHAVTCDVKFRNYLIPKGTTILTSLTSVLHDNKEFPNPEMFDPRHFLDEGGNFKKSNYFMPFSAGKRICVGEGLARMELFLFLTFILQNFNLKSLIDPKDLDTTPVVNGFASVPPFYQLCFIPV
Sequence of Progesterone receptor (Homo sapiens) (P06401 whole entry, looked up): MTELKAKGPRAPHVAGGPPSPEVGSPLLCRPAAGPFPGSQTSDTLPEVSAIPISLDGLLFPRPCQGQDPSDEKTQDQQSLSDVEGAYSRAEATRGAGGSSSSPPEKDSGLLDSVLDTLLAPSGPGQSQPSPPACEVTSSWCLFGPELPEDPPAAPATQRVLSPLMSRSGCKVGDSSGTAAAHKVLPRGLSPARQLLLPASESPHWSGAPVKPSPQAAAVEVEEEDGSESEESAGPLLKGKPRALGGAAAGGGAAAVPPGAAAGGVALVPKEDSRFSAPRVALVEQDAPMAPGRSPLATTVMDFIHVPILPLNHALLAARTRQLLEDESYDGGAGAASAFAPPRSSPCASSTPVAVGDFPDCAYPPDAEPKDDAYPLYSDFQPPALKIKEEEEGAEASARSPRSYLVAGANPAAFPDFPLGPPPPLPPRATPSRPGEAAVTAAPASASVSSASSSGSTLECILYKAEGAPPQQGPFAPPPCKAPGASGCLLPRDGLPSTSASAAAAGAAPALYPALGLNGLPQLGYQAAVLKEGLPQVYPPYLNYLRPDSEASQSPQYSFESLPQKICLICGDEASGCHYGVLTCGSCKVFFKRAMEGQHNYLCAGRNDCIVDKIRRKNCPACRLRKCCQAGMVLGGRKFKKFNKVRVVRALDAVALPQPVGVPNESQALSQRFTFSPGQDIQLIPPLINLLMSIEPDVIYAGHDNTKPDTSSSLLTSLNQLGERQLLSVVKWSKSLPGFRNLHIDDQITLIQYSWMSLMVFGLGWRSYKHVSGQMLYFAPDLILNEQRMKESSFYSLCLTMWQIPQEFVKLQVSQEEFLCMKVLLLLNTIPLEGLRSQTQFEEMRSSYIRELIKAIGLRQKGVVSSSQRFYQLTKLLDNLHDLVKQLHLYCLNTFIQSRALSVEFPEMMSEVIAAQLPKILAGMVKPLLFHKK
Sequence of Cytochrome P450 2D6 (Homo sapiens) (P10635 whole entry, looked up): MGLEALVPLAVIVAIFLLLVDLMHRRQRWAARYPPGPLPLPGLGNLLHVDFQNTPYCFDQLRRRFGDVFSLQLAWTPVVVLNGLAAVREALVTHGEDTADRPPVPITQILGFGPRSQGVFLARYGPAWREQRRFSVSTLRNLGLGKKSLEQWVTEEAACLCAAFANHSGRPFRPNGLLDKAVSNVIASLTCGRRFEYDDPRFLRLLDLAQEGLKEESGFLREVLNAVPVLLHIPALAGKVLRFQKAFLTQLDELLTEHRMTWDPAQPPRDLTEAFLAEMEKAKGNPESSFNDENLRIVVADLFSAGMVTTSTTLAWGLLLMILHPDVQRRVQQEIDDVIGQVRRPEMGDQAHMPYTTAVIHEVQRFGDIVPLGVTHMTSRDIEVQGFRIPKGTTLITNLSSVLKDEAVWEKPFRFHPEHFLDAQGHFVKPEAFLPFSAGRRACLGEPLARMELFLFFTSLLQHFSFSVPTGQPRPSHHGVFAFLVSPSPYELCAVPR
Sequence of Thyrotropin-releasing hormone receptor (Homo sapiens) (P34981 whole entry, looked up): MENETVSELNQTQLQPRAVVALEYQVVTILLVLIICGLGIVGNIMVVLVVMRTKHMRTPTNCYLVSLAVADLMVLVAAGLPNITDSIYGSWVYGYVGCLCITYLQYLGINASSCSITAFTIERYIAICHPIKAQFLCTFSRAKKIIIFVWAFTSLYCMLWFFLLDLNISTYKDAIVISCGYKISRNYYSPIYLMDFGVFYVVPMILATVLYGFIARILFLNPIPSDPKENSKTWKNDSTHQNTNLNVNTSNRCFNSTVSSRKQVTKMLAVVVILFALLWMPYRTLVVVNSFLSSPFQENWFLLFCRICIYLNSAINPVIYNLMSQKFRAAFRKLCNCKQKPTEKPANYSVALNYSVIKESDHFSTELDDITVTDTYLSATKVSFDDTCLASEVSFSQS
Sequence of Nuclear receptor subfamily 1 group I member 2 (Rattus norvegicus) (Q9R1A7 whole entry, looked up): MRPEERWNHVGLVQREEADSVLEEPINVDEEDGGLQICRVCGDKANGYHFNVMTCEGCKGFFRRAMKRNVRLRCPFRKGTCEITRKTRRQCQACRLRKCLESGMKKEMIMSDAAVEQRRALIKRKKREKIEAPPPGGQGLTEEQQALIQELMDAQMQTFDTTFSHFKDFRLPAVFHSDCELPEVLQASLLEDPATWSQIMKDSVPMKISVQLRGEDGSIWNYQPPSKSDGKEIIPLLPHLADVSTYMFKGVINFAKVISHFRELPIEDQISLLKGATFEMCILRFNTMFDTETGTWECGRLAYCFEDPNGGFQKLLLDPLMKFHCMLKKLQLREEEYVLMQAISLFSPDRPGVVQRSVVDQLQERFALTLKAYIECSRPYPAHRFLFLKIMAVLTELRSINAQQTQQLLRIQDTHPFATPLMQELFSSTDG

O[C@@H]([C@H](O)[C@H](O)CBr)[C@H](O)CBr
inactive: Potency [1] | Potency [2] | Potency [3] | Potency [4] | Potency [5] | Potency [6] | Potency [7] | Potency [8] | Potency [9] | Potency [10] | Potency [11] | Potency [12] | Potency [13] | max activation [14] -0.988% | Potency [15] | Potency [16] | Potency [17]

COc1cccc(OC)c1C(=O)O
inactive: Potency [1] | Potency [2] | Potency [3] | Potency [4] | Potency [5] | Potency [6] | Potency [7] | Potency [18] | outcome [19] | Potency [8] | Potency [9] | Potency [10] | Potency [12] | Potency [13] | Potency [17] | Potency [20]

CCC(C)[O-].CCC(C)[O-].CCOC(=O)/C=C(/C)[O-].[Al+3]
inactive: Potency [1] | Potency [2] | Potency [3] | Potency [4] | Potency [5] | Potency [6] | Potency [7] | Potency [8] | Potency [9] | Potency [10] | Potency [11]

CCc1cccc(CC)c1NC(=O)CN(CC(=O)O)CC(=O)O
inactive: Potency [1] | Potency [2] | Potency [3] | Potency [4] | Potency [5] | Potency [6] | Potency [7] | Potency [18] | Potency [8] | Potency [9] | Potency [10] | Potency [11] | Potency [12] | Potency [13] | max activation [14] -4.1% | Potency [15] | Potency [16] | Potency [17] | Potency [20]

COC(C)=O
inactive: Potency [1] | Potency [2] | Potency [3] | Potency [4] | Potency [5] | Potency [6] | Potency [7] | Potency [8] | Potency [9] | Potency [10] | Potency [11] | Potency [12] | Potency [13] | Potency [17] | Potency [20]

Cc1ccc(N/N=c2\c(=O)cc/c(=N\Nc3ccc(S(=O)(=O)O)cc3)c2=O)c(C)c1
inactive: Potency [1] | Potency [2] | Potency [3] | Potency [4] | Potency [5] | Potency [6] | Potency [7] | Potency [18] | outcome [19] | Potency [9] | Potency [11]
active: Potency [8] 30.6 µM | Potency [10] 27.3 µM | Potency [12] 54.5 µM | Potency [20] 79.6 µM

C[C@H]1NCc2cc(-c3ccc4c(=O)c(C(=O)O)cn(C5CC5)c4c3OC(F)F)ccc21
inactive: activation [1] -1.22% [at 19 µM] | activity change, negative = inhibition [2] 2.98% [at 18.9 µM] | activity change, negative = cytotoxicity [3] -2.19% [at 18.9 µM] | activity change, negative = cytotoxicity [4] -10.9% [at 19 µM] | viability change, negative = cytotoxic [5] -2.18% [at 15.8 µM] | activity change, negative = cytotoxicity [6] 0.347% [at 15.8 µM] | activation [7] -4.87% [at 15.8 µM] | activity, negative = inhibition [18] 5.68% [at 10.5 µM] | activity change, negative = cytotoxicity [8] 2.7% [at 19 µM] | caspase activation [9] -1.73% [at 19 µM] | activity change, negative = cytotoxicity [10] 0.359% [at 19 µM] | caspase-3/7 activation [11] 0.0016% [at 19 µM] | activity change, negative = cytotoxicity [12] -1.4% [at 19 µM] | activation [13] -6.61% [at 19 µM] | activity change, negative = inhibition [20] -6.59% [at 23.6 µM]

O=C(/C=C/c1ccccc1)OC/C=C/c1ccccc1
inactive: Potency [1] | Potency [2] | Potency [3] | Potency [4] | Potency [5] | Potency [6] | Potency [7] | Potency [18] | Potency [8] | Potency [9] | Potency [10] | Potency [11] | Potency [12] | Potency [17]

O=C(O)c1cccc(C(F)(F)F)c1
inactive: Potency [1] | Potency [2] | Potency [3] | Potency [4] | Potency [5] | Potency [6] | Potency [7] | Potency [8] | Potency [9] | Potency [10] | Potency [11] | Potency [12] | Potency [13] | Potency [17]

CC/C=C\CCCCCO
inactive: Potency [1] | Potency [2] | Potency [3] | Potency [4] | Potency [5] | Potency [6] | Potency [7] | Potency [8] | Potency [9] | Potency [10] | Potency [11] | Potency [12] | Potency [13] | Potency [17]

COC(=O)c1ccccc1C
inactive: Potency [1] | Potency [2] | Potency [3] | Potency [4] | Potency [5] | Potency [6] | Potency [7] | Potency [8] | Potency [9] | Potency [10] | Potency [11] | Potency [12] | Potency [13] | Potency [17] | Potency [20]

CCOC(=O)Cn1cccc1-c1nc(-c2ccc(OC)cc2)c(-c2ccc(OC)cc2)s1
inactive: Potency [1] | Potency [2] | Potency [3] | Potency [4] | Potency [5] | Potency [6] | Potency [7] | Potency [18] | outcome [19] | Potency [8] | Potency [9] | Potency [10] | Potency [11]
active: Potency [20] 3.89 µM

CCOc1ccc2ccccc2c1C(=O)N[C@@H]1C(=O)N2[C@@H]1SC(C)(C)[C@@H]2C(=O)O
inactive: Potency [1] | Potency [2] | Potency [3] | Potency [4] | Potency [5] | Potency [6] | Potency [7] | Potency [18] | Potency [8] | Potency [9] | Potency [10] | Potency [11] | Potency [12] | Potency [13] | max activation [14] -0.231% | Potency [15] | Potency [16] | Potency [17] | Potency [20]

NC(=O)c1cccc([N+](=O)[O-])c1
inactive: Potency [1] | Potency [2] | Potency [3] | Potency [4] | Potency [5] | Potency [6] | Potency [7] | Potency [18] | Potency [8] | Potency [9] | Potency [10] | Potency [11] | Potency [12] | Potency [13] | Potency [17]

C=CCCC(=O)/C=C/C1C(C)=CCCC1(C)C (centres undefined)
inactive: Potency [1] | Potency [2] | Potency [3] | Potency [4] | Potency [5] | Potency [6] | Potency [7] | Potency [18] | Potency [8] | Potency [9] | Potency [10] | Potency [11] | Potency [12] | Potency [17]
active: Potency [13] 27.3 µM | Potency [20] 17.8 µM
